# About 2,200 (0.61%) of roughly 360,000 compounds were called active.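 Rule for the calls: active = inhibition above a per-plate cutoff, the plate's mean sample inhibition plus 3 SD (cut at about 24% in these data); inactive = the rest.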 The entries come from a sample that favours actives as a whole.
# Assay: calcium signal blockers in parental CHO-K1 cells – cell-based, Fluo-8 calcium fluorescence, full deck, 1536-well, counter-screen for M1 antagonist project, primary screen (AID 602250);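 note: 0% = DMSO plus EC80 ATP and 100% = DMSO alone without ATP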
# Settings: ATP-induced calcium, Fluo-8 fluorescence, at 3 µM, hits give high values
row,SMILES,inhibition
1,COC(=O)Cc1ccc(NC(=S)NCc2ccco2)cc1,2.26% (inactive)
2,COc1cc(Nc2nc3ccc(Cl)cc3n3cnnc23)cc(OC)c1OC,28.9% (active)
3,COc1ccc(O)c(C=Nc2cc(C)on2)c1,-9.65% (inactive)
4,CCO/N=C(/C)c1c(O)cc(-c2ccccc2)n(-c2ccccc2)c1=O,-7.62% (inactive)
5,CCN1/C(=C\c2ccc3ccccc3[n+]2CC)Sc2cc(C)ccc21,47.2% (active)
6,c1ccc2c(c1)OCC(CNc1ncnc3nc[nH]c13)O2 (centres undefined),44.4% (active)
7,CCCc1nc2ccccc2c(C(=O)OCc2nnc(-c3cc(OC)c(OC)c(OC)c3)o2)c1CC,1.5% (inactive)
8,O=c1cc(CN2CCN(S(=O)(=O)/C=C/c3ccccc3)CC2)c2ccc(O)cc2o1,6.97% (inactive)
9,O=C(COc1ccc(F)cc1)N(CC1=CCS(=O)(=O)C1)c1ccccc1,-14.8% (inactive)
10,O=C(O)c1ccccc1-c1ccccc1C(=O)Nc1nccs1,-12.8% (inactive)
11,CCOC(=O)C1CN(S(=O)(=O)c2ccc(F)cc2)C1,0.12% (inactive)
12,O=C(NCC1CCCO1)c1cc2c([nH]c3ccccc32)c(-c2ccc(F)cc2)n1 (centres undefined),31.3% (active)
13,Cc1onc(-c2c(F)cccc2Cl)c1C(=O)N(C)CC(=O)Nc1cccc(F)c1,-0.6% (inactive)
14,Cc1ccc(C(=O)Nc2ccn(C)n2)cc1,-13.4% (inactive)
15,O=C(Nc1cccc(Cl)c1)Nc1ccccc1NS(=O)(=O)c1cccs1,36.7% (active)
16,Cc1ccc(SCCN2C(=O)NC(C)(C)C2=O)cc1,-11.7% (inactive)
17,COc1ccc(CC(=O)Nc2nc(-c3ccc(F)c(F)c3)cs2)cc1OC,32.9% (active)
18,CCCN(CC1COc2ccccc2O1)C(=S)Nc1ccc(C)cc1 (centres undefined),-5.53% (inactive)
19,CC1=CC2=NC(=O)CC(C)(C(=O)N(CC(=O)NC(C)(C)C)Cc3ccccc3)N2C=C1 (centres undefined),-17.9% (inactive)
20,O=C(C1CCCN(S(=O)(=O)c2ccccc2)C1)N1CCN(c2ccc(F)cc2)CC1 (centres undefined),-2.45% (inactive)
21,CCC(=O)Nc1ccccc1C(=O)N1CCN(Cc2ccccc2)CC1,19.3% (inactive)
22,COc1ccc(CCNC(=O)Cc2ccc(C)cc2)cc1OC,8.59% (inactive)
23,O=C(N/N=C/c1ccc(OCC2COCCO2)cc1)c1ccc(Br)cc1 (centres undefined),-8.18% (inactive)
24,COc1cc(-c2nnc(Cn3cc(C(F)(F)F)ccc3=O)o2)cc(OC)c1OC,27.6% (active)
25,O=C(Nc1ccc(Cl)c(Cl)c1)c1ccccc1NC(=O)C1CC=CCC1C(=O)O (centres undefined),3.94% (inactive)
26,COc1cc(/C=C(\C#N)C(=O)Nc2ccc3ccccc3c2)c([N+](=O)[O-])cc1OC,0.2% (inactive)
27,COc1cc(C(c2c(NC(=O)c3ccco3)sc(C)c2C)N2CCOCC2)cc(OC)c1OC (centres undefined),5.36% (inactive)
28,COC(=O)c1nc(NC(=O)c2ccc(F)cc2)n[nH]1,-11.8% (inactive)
29,O=C(O)/C=C/c1ccc(S(=O)(=O)N2CCCCCC2)cc1,-2.18% (inactive)

# From PubChem BioAssay AID602250 (The Scripps Research Institute Molecular Screening Center, 2012)
